# Source: PubChem BioAssay
# PLAP act: human PLAP activation; purified PLAP enzyme, luminescent substrate read-out; hits give high values; activation fold at 20 µM; 96,000 tested, 1.2% active; AID 696; in the data active means activation fold above about 2
# CYP2C19 act: cytochrome P450 2C19 (human) activation; 96,000 tested, under 10 active; recombinant CYP2C19, luciferin-H EGE luminescence; hits give high values; 0 = fully inhibited enzyme, 1 = untreated enzyme; P33261; AID 1025; activation factor at 5 µM;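 active means activation factor of at least 2 at 5 µM in the primary screen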;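 further: 0 = wells with 2.5 mM tranylcypromine and 1 = vehicle-only wells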
# Target sequence (P33261 whole entry, looked up): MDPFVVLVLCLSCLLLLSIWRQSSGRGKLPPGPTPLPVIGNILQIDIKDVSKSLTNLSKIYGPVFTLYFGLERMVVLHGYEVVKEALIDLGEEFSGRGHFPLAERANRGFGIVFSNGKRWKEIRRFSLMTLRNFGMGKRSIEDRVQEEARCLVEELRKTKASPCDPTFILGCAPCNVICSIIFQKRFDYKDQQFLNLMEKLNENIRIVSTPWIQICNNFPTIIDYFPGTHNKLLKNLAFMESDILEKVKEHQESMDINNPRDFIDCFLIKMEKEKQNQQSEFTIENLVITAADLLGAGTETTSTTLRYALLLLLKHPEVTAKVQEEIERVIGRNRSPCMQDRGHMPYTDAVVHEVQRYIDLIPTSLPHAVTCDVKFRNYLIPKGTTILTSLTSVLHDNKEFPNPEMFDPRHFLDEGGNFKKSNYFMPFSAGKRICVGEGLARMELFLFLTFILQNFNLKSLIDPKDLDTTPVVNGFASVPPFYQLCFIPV
# CYP2C9 act: CYP2C9 (human) activation | P11712 | activation factor at 5 µM | 96,000 tested, 1.4% active | recombinant CYP2C9, luciferin-H conversion, luminescence; hits give high values; factor 1 = untreated enzyme, 0 = blocked | AID 1024;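 active means activation factor of 2 or more for CYP2C9 at a 5 µM dose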;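 further: 0 = sulfaphenazole-blocked wells and 1 = vehicle-only wells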
# CYP2C9 inhib: human CYP2C9 inhibition. P11712. CYP2C9 Supersomes, luciferin-H conversion, luminescence. inhibition, % at 5 µM. 96,000 tested, 20% active. AID 777;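 active means blocking of liver enzyme CYP2C9 beyond about 50% at 5 µM, limit read from the data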
# CYP2C19 inh: blocks human cytochrome P450 2C19; 96,000 tested, 21% active; CYP2C19 Supersomes, luciferin-H EGE luminescence, 30 min; inhibition, % at 5 µM; P33261;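 active means CYP2C19 inhibition above a set limit at 5 µM in the primary screen, cut at about 50% in these data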;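 further: plate controls were negative control wells for no effect and 2.5 mM tranylcypromine positive control for full effect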
# An asterisk follows results filed as active. Rows were chosen to be rich in hits. Some 31% of all compounds tested hit in one or more screens of this group.
SMILES,PLAP act,CYP2C19 act,CYP2C9 act,CYP2C9 inhib,CYP2C19 inh
CCN1CCN(CC(=O)c2c(C)n(Cc3ccccc3)c3ccc(OC)cc23)CC1,1.8,0.8,1,-2,22
CC12CCCCC1=NC(c1ccc(Br)cc1)N2O (stereo not given),0.8,0.6,0.9,12,38
COc1cccc(N2CCN(Cc3cccc(Cl)c3)CC2)c1,1.5,0.1,0.2,79*,95*
CC(NCc1ccc(Cl)c(Cl)c1)C(O)c1ccccc1 (stereo not given),1.6,0,0.6,42,100*
Cc1ccc(N)c(C(=O)c2ccccc2)c1,1,0.2,1,3,85*
C=CCn1c(O)c(C(CC)=NC2CC2)c(=O)[nH]c1=O,1,0.9,0.9,6,10
CCN(CC)CCN=C(C)c1c(O)n(-c2ccccc2OC)c(=O)[nH]c1=O,1,0.9,1.2,-24,9
CCOCCN1CCN(c2nnc3n2-c2ccc(Cl)cc2C(c2ccccc2Cl)=NC3)CC1,1.5,1,0.8,22,4
O=C(c1csc2c1CCCCC2)N1CCC2(CC1)OCCO2,1,0,1.4,-38,98*
CNP(=S)(NC)OCCOc1ccc(OC)cc1,0.9,0.2,0.5,47,84*
CC(C)C(=O)c1cn(Cc2ccccc2C#N)c2ccccc12,0.8,0.4,0.5,49,60*
CCCCN1C(=O)C(C2c3ccccc3C(=O)N2Cc2ccccc2)C(=O)NC1=S (stereo not given),1.3,0.8,0.5,54*,18
Cc1ccsc1-c1nc(CSCC(=O)N2CCC3(CC2)OCCO3)c(C)o1,1.4,0.3,1,1,67*
CCC(=NCc1cccnc1)c1c(O)n(Cc2ccccc2)c(=O)[nH]c1=O,1.7,0,0.3,69*,95*
Cc1cc(Cl)ccc1OCC(=O)N1CCN(C)CC1,1.2,0.7,1.1,-5,28
FC(F)(F)c1ccc2c(c1)nnn2C1CCN(Cc2nnnn2Cc2ccccc2)CC1,0.9,0.5,0.1,93*,48
CC(=O)OC1N=C(c2ccccc2)c2cc(Br)ccc2N(C)C1=O (stereo not given),1.1,1,0.9,7,-4
O=C(c1ccccc1)c1cn(CC(=O)N2CCOCC2)c2ccccc12,0.9,0.6,0.5,53*,41
COc1ccc(C2SCC(=O)Nc3c2c(C)nn3-c2ccccc2)cc1 (stereo not given),1,0.9,0.5,52*,11
O=C(c1cccc(N2CCCC2=O)c1)N1CCC2(CC1)OCCO2,1.2,1,1.2,-19,2
COc1cc(C2NCc3ccccc3-n3cccc32)ccc1O (stereo not given),1.4,0.3,0.3,66*,73*
CCOCCCNC(=O)CN1C2CCC1CC(O)(c1ccc(OC)cc1)C2 (stereo not given),0.9,1,1.1,-6,2
COC(=O)C1C2c3ccccc3OC1(C)N=c1s/c(=C/c3cnn(C)c3C)c(=O)n12 (stereo not given),1.6,0.6,0.3,68*,40
CC(C)CCn1c(N)c(C(=O)OCC2CCCO2)c2nc3ccccc3nc21 (stereo not given),1.6,0.4,0.2,84*,63*
CCCCCc1nc2ccccc2c(=O)n1-c1ccc(Cl)cc1[N+](=O)[O-],1,1,0.9,5,4
SMILES,PLAP act,CYP2C19 act,CYP2C9 act,CYP2C9 inhib,CYP2C19 inh
Cc1ccc(-c2nc3ccc(Cl)cc3n2OC(=O)N(C)C)cc1,0.8,1,1,-4,-1
CCN1/C(=C\C=C\C2=[N+](CC)c3ccccc3C2(C)C)C(C)(C)c2ccccc21,0.4,0.1,0.3,69*,92*
O=C(Cc1ccccc1)Oc1ccc(N2C(=O)CCC2=O)cc1,0.9,1,0.9,10,3
CN1C(=O)c2ccccc2Sc2ccc(C(=O)N3CCC4(CC3)OCCO4)cc21,1,1,0.7,28,0
Cc1ccc(C)c(CN2CCC(n3nnc4cc(F)ccc43)CC2)c1,1,0.6,0.9,6,39
O=C1c2ccccc2C2(c3ccc(Cl)cc3)NCCN12 (stereo not given),0.8,0.7,1,2,30
CCSc1cc(C2C(C#N)=C(N)Oc3n[nH]c(C)c32)c(C)o1 (stereo not given),1.6,0.1,0.3,67*,92*
